Source: PubChem BioAssay AID1159580 (chemical genetic matrix, 2015)
The campaign covered roughly 5,500 compounds. About 2,000 (36%) were called active. Another 18% or so got no clear call; they are omitted. Cut-off read from the data, not from the text of the source: active = normalized growth mostly below about 0.91 (no sharp cut-off); inconclusive = no clear call, values can overlap the other calls; inactive = mostly above about 0.92. The list shows a part of the results.

Assay: chemical genetic growth profiling, strain panel (AID 1159580);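 note: tested at 20 µM; growth read once vehicle control cultures reached saturation at 30 °C; 1 = growth at the plate median or of vehicle wells; lower values mean less growth of the strain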
Conditions: growth OD

Measured: normalized growth

CC1CCCC(C)N1NC(=O)c1ccc(Cl)c(S(N)(=O)=O)c1 (stereo unspecified)
active: S. cerevisiae deletion strains, locus YNL322C, strain KRE1 (second series), active compounds read low 1.11 [resistant]
inactive: S. cerevisiae deletion strains, locus YKL009W, strain mrt4, active compounds read low 0.973 | S. cerevisiae deletion strains, locus YKL068W, active compounds read low 0.992 | S. cerevisiae deletion strains, locus YKL085W, strain MDH1 (second series), active compounds read low 0.987 | S. cerevisiae deletion strains, locus YKL085W, strain MDH1, active compounds read low 0.987 | S. cerevisiae deletion strains, locus YKL160W, strain elf1, active compounds read low 0.995 | S. cerevisiae deletion strains, locus YKL190W, strain CNB1, active compounds read low 0.99 | S. cerevisiae deletion strains, locus YKR001C, strain vps1, active compounds read low 1 | S. cerevisiae deletion strains, locus YKR026C, strain gcn3, active compounds read low 0.999 | S. cerevisiae deletion strains, locus YKR091W, strain srl3, active compounds read low 1.02 | S. cerevisiae deletion strains, locus YLL001W, strain dnm1, active compounds read low 1.01 | S. cerevisiae deletion strains, locus YLL026W, active compounds read low 1.02 | S. cerevisiae deletion strains, locus YLL041C, strain sdh2, active compounds read low 0.998 | S. cerevisiae deletion strains, locus YLR027C, strain aat2, active compounds read low 1.03 | S. cerevisiae deletion strains, locus YLR039C, strain RIC1, active compounds read low 0.989 | S. cerevisiae deletion strains, locus YLR058C, strain SHM2, active compounds read low 0.99 | S. cerevisiae deletion strains, locus YLR102C, strain apc9, active compounds read low 0.996 | S. cerevisiae deletion strains, locus YLR113W, strain HOG1, active compounds read low 0.993 | S. cerevisiae deletion strains, locus YLR221C, strain rsa3, active compounds read low 1.04 | S. cerevisiae deletion strains, locus YLR258W, strain gsy2, active compounds read low 0.998 | S. cerevisiae deletion strains, locus YLR262C, strain YPT6 (second series), active compounds read low 1.01 | S. cerevisiae deletion strains, locus YLR262C, strain YPT6, active compounds read low 0.997 | S. cerevisiae deletion strains, locus YLR268W, strain sec22, active compounds read low 0.933 | S. cerevisiae deletion strains, locus YLR320W, strain mms22, active compounds read low 1.02 | S. cerevisiae deletion strains, locus YLR330W, strain CHS5, active compounds read low 0.989 | S. cerevisiae deletion strains, locus YLR342W, strain FKS1 (second series), active compounds read low 1.06 | S. cerevisiae deletion strains, locus YLR342W, strain FKS1, active compounds read low 1.01 | S. cerevisiae deletion strains, locus YLR357W, strain rsc2, active compounds read low 1.05 | S. cerevisiae deletion strains, locus YLR370C, strain arc18, active compounds read low 1.01 | S. cerevisiae deletion strains, locus YLR371W, strain rom2, active compounds read low 1 | S. cerevisiae deletion strains, locus YLR384C, strain iki3, active compounds read low 1.01 | S. cerevisiae deletion strains, locus YLR418C, strain cdc73, active compounds read low 1.01 | S. cerevisiae deletion strains, locus YML016C, strain PPZ1, active compounds read low 0.991 | S. cerevisiae deletion strains, locus YML032C, strain rad52, active compounds read low 0.975 | S. cerevisiae deletion strains, locus YML120C, strain ndi1, active compounds read low 1.01 | S. cerevisiae deletion strains, locus YML124C, strain tub3, active compounds read low 0.988 | S. cerevisiae deletion strains, locus YMR058W, strain fet3, active compounds read low 1.03 | S. cerevisiae deletion strains, locus YMR078C, strain ctf18, active compounds read low 1.01 | S. cerevisiae deletion strains, locus YMR125W, strain sto1, active compounds read low 1.01 | S. cerevisiae deletion strains, locus YMR129W, active compounds read low 1.02 | S. cerevisiae deletion strains, locus YMR205C, strain PFK2, active compounds read low 0.992 | S. cerevisiae deletion strains, locus YMR223W, strain ubp8, active compounds read low 1.03 | S. cerevisiae deletion strains, locus YMR231W, strain pep5, active compounds read low 1.02 | S. cerevisiae deletion strains, locus YMR263W, strain SAP30, active compounds read low 0.982 | S. cerevisiae deletion strains, locus YMR307W, strain GAS1, active compounds read low 1.09 | S. cerevisiae deletion strains, locus YNL067W, strain RPL9B, active compounds read low 0.973 | S. cerevisiae deletion strains, locus YNL071W, strain lat1, active compounds read low 1.02 | S. cerevisiae deletion strains, locus YNL128W, strain TEP1, active compounds read low 1 | S. cerevisiae deletion strains, locus YNL153C, strain GIM3, active compounds read low 0.981 | S. cerevisiae deletion strains, locus YNL183C, strain NPR1, active compounds read low 0.952 | S. cerevisiae deletion strains, locus YNL209W, strain ssb2, active compounds read low 1 | S. cerevisiae deletion strains, locus YNL233W, strain BNI4, active compounds read low 0.977 | S. cerevisiae deletion strains, locus YNL248C, strain rpa49, active compounds read low 1.02 | S. cerevisiae deletion strains, locus YNL250W, strain rad50, active compounds read low 0.981 | S. cerevisiae deletion strains, locus YNL271C, strain bni1, active compounds read low 0.986 | S. cerevisiae deletion strains, locus YNL298W, strain CLA4, active compounds read low 0.985 | S. cerevisiae deletion strains, locus YNL307C, strain MCK1, active compounds read low 0.98 | S. cerevisiae deletion strains, locus YNL322C, strain KRE1, active compounds read low 0.99 | S. cerevisiae deletion strains, locus YNR049C, strain mso1, active compounds read low 1 | S. cerevisiae deletion strains, locus YNR052C, strain pop2, active compounds read low 0.996 | S. cerevisiae deletion strains, locus YOL006C, strain TOP1, active compounds read low 0.953 | S. cerevisiae deletion strains, locus YOL012C, strain htz1 0.717 | S. cerevisiae deletion strains, locus YOL147C, strain pex11, active compounds read low 0.99 | S. cerevisiae deletion strains, locus YOR001W, strain rrp6, active compounds read low 1.02 | S. cerevisiae deletion strains, locus YOR061W, strain CKA2, active compounds read low 0.999 | S. cerevisiae deletion strains, locus YOR069W, strain VPS5, active compounds read low 0.996 | S. cerevisiae deletion strains, locus YOR070C, strain gyp1, active compounds read low 1.02 | S. cerevisiae deletion strains, locus YOR080W, strain dia2, active compounds read low 1.02 | S. cerevisiae deletion strains, locus YOR083W, strain WHI5, active compounds read low 1.01 | S. cerevisiae deletion strains, locus YOR106W, strain vam3, active compounds read low 0.988 | S. cerevisiae deletion strains, locus YOR136W, strain idh2, active compounds read low 1.01 | S. cerevisiae deletion strains, locus YOR144C, strain elg1, active compounds read low 0.994 | S. cerevisiae deletion strains, locus YOR184W, strain ser1, active compounds read low 0.989 | S. cerevisiae deletion strains, locus YOR231W, strain MKK1, active compounds read low 0.979 | S. cerevisiae deletion strains, locus YOR265W, strain rbl2, active compounds read low 1.01 | S. cerevisiae deletion strains, locus YOR270C, strain vph1, active compounds read low 1.04 | S. cerevisiae deletion strains, locus YOR290C, strain snf2, active compounds read low 1.01 | S. cerevisiae deletion strains, locus YOR316C, strain cot1, active compounds read low 0.985 | S. cerevisiae deletion strains, locus YPL051W, strain arl3, active compounds read low 1.02 | S. cerevisiae deletion strains, locus YPL055C, strain LGE1, active compounds read low 1.01 | S. cerevisiae deletion strains, locus YPL078C, strain atp4, active compounds read low 1.02 | S. cerevisiae deletion strains, locus YPL106C, strain sse1, active compounds read low 0.998 | S. cerevisiae deletion strains, locus YPL240C, strain hsp82, active compounds read low 1.01 | S. cerevisiae deletion strains, locus YPL241C, strain CIN2, active compounds read low 1 | S. cerevisiae deletion strains, locus YPL256C, strain CLN2, active compounds read low 0.948 | S. cerevisiae deletion strains, locus YPR119W, strain clb2, active compounds read low 0.99 | S. cerevisiae deletion strains, locus YPR141C, strain kar3, active compounds read low 0.985 | S. cerevisiae deletion strains, locus YPR163C, strain tif3, active compounds read low 0.99 | S. cerevisiae deletion strains, locus YPR167C, strain met16, active compounds read low 0.989 | S. cerevisiae deletion strains, strain wtn01, active compounds read low 0.989 | S. cerevisiae strains, strain wild type, active compounds read low 1.01
